High-throughput results (PubChem BioAssay)
DT40 TDP1 no CPT: qHTS for Inhibitors of human tyrosyl-DNA phosphodiesterase 1 (TDP1): qHTS in cells in absence of CPT | DT40 Tdp1-/- hTDP1 cells, no CPT, ATP luminescence, 48 h | Potency, µM (series often up to 46.2 µM), inactives show at the highest dose activity change, negative = growth inhibition, actives largely listed as inhibitors | hit rate 15% among 420,000 | AID 686978, 2013; further: potency means the concentration at half of the fitted maximal effect; on the % scale 0 is the no-effect control and ±100 the full control effect; nearly all actives have a fitted effect of over 55% in size
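Camptothecin absent (DMSO only). Human TDP1-complemented DT40 knockout cells, 400 cells/well, 37 °C for minimum 48 hr; ATP measured via CellTiter-Glo, 30 min dark incubation, luminescence.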
HepG2 viability: qHTS for Inhibitors of TGF-b: Cytotox Counterscreen | AID 588856, 2011 | HepG2 CAGA-GFP viability, ATP luminescence, 18 h | hit rate 0.76% among 410,000 | Potency, µM (highest dose often 46.1 µM), inactives show at the top dose activity change, negative = cytotoxicity, most hits filed as cytotoxic; further: potency means the concentration at half of the fitted maximal effect
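HepG2 CAGA-GFP cells (1000/well, DMEM with 1% FBS) received compound, then TGF-beta at 500 pg/mL final, and were incubated 18 hours at 37 degrees C. Viability was read by CellTiter-Glo luminescence. Media-only wells were set as complete cell-killing and DMSO as no toxicity.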
TDP1 cell CPT: qHTS for Inhibitors of human tyrosyl-DNA phosphodiesterase 1 (TDP1): qHTS in cells in presence of CPT. chicken DT40 Tdp1-/-;hTDP1 cells + 20 nM CPT, ATP luminescence, 48 h. Potency, µM (top dose mostly 46.2 µM), for inactives: at the highest dose activity change, negative = growth inhibition, most hits filed as inhibitors. hit rate 12% among 420,000. AID 686979, 2013; further: potency means the concentration at half of the fitted maximal effect; on the % scale 0 is the no-effect control and ±100 the full control effect; nearly all actives have a fitted effect of over 55% in size
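Chicken DT40 Tdp1-/- cells complemented with human TDP1, 400 cells/well, exposed to compounds plus 20 nM camptothecin for at least 48 h at 37 C; viability read as ATP content by CellTiter-Glo luminescence.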
TDP1 inh: qHTS Assay for Inhibitors of Tyrosyl-DNA Phosphodiesterase (TDP1). Tyrosyl-DNA phosphodiesterase 1 (Homo sapiens), Q9NUW8. recombinant TDP1, AlphaScreen DNA substrate cleavage. Potency, µM (top dose mostly 130 µM), inactives show at the highest dose activity change, negative = inhibition, hits mostly inhibitors. hit rate 0.28% among 350,000. AID 485290, 2010; further: potency means the concentration at half of the fitted maximal effect; on the % scale 0 is the no-effect control and ±100 the full control effect; nearly all actives have a fitted effect of over 40% in size
Target sequence (Q9NUW8 whole entry, looked up): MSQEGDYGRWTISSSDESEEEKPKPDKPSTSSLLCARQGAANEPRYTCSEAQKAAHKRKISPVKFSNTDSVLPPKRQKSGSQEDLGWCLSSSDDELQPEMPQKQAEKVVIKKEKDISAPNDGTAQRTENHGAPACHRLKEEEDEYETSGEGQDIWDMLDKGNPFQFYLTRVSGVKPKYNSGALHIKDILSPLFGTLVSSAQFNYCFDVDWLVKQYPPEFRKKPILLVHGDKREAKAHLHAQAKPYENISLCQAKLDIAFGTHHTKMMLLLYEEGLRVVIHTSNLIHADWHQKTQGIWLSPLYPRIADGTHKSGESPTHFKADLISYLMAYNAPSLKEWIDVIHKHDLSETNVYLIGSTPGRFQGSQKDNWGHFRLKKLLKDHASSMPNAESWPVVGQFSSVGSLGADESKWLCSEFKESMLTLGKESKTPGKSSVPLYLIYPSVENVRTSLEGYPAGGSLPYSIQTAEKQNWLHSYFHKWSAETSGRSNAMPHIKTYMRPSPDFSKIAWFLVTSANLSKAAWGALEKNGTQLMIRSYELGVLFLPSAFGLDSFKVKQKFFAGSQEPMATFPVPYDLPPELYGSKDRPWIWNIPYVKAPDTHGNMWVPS
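Compounds were preincubated with Tdp1 (1 nM final) for 15 min at room temperature before substrate (15 nM final) started a 5 min reaction; beads (10 ug/ml final) were then added for 10 min before AlphaScreen detection.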
TGFb SMAD3 inh: qHTS for Inhibitors of TGF-b | HepG2 CAGA-GFP TGF-b/SMAD3 reporter, GFP fluorescence, 18 h; TGF-beta stimulated, 500 pg/mL final | hit rate 1.2% among 410,000 | Potency, µM (series often up to 46.1 µM), inactives show at the highest dose activity, negative = inhibition, hits mostly inhibitors; further: potency means the concentration at half of the fitted maximal effect; on the % scale 0 is the no-effect control and ±100 the full control effect; nearly all actives have a fitted effect of over 65% in size
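First, reporter cells (HEPG2 CAGA-GFP) rested 2 h at 37 degrees C. Next, compounds were pinned in and TGF-beta added to 500 pg/mL final. After 18 h, GFP was imaged per cell and summed per well.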
IL1B secr inh: qHTS for Inhibitors of Inflammasome Signaling: IL-1-beta AlphaLISA Primary Screen. THP-1 LPS/ATP IL-1B secretion, AlphaLISA, 16 h; active compounds read low. activity change, % at 57.5 µM. hit rate 4.7% among 360,000; in the data active means activity change below about -50%; inconclusive means mostly about -30% to -49%; further: on the % scale 0 is the no-effect control and ±100 the full control effect
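THP-1 cells pretreated 1 hr with compounds (up to 57.5 uM final), then stimulated with LPS (250 ng/mL final) plus ATP (1.25 mM final); secreted IL-1B measured by AlphaLISA after 16 hr, decreased signal indicating inhibition.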
The depositor's hits bear a star; ? = inconclusive; . = no result given; [ ] = remark or other dose. Hits are enriched below; roughly 19% of the tested compounds scored in any of these assays. Unless noted, the call rests on the fitted dose curve; in most records, active means well fitted curve in the direction sought with a large enough effect; inconclusive means small, poorly fitted or top-dose-only effect, or another doubt; inactive means no such curve, though single readings can be large; an effect the other way counts as inactive or inconclusive.

SMILES	DT40 TDP1 no CPT	HepG2 viability	TDP1 cell CPT	TDP1 inh	TGFb SMAD3 inh	IL1B secr inh
C#CCO	.	.	.	6.5%	.	.
CNCCCN1c2ccccc2CCc2ccccc21	25.9µM*	-31.7%	?	-6.0%	24.0%	-58.4*
CC(C)C(=O)c1cn(Cc2ccccc2C#N)c2ccccc12	?	0.6%	?	-5.5%	-3.0%	-14.0
CC1(C)N([O-])[N+](=O)C1(C)Br (stereo not drawn)	-21.4%	.	?	-9.6%	.	.
CCOc1ccc(CC(=O)Nc2ccc3c(c2)N(C)C(=O)c2ccccc2S3)cc1OCC	?	-18.2%	?	-1.5%	-29.6%	.
CCCCCCCSc1cc(OC)c(CCNC)cc1OC	14.6µM*	-94.8%	?	9.2%	?	-78.8*
CC(CC(C)(C)N1CC1)=NO	3.26µM*	-16.1%	2.91µM*	.	-38.4%	-20.2
CC(C)(C)n1nnnc1C(c1cc2ccccc2o1)N1CCC2(CC1)C(=O)NCN2c1ccccc1 (stereo not drawn)	?	2.7%	?	.	?	-25.0
CC[C@H](Oc1ccc(Cl)cc1)C(=O)OC1C[C@H]2CC[C@@H](C1)N2C (stereo partly drawn)	?	.	?	9.0%[56.1 µM]	.	.
CC(Oc1ccc(Br)cc1)C(=O)N(Cc1nc(-c2ccccc2)no1)C(C)C (stereo not drawn)	?	-27.1%	?	4.9%	?	.
CCn1nc(/C=C/c2ccccc2)nc2c(=O)n(C)c(=O)nc1-2	2.06µM*	0.891µM*	1.64µM*	-2.8%	0.398µM*	-110.4*
CCCc1nc2ccccc2c(=O)n1-c1cccc(OC)c1	?	-3.5%	18.4µM*	4.0%	1.4%	-15.3
CC1=C(C)CC2(C(=O)NC(=O)NC2=O)C(C)C1 (stereo not drawn)	-0.2%	1.1%	-7.0%	.	0.0%	5.7
CCCCn1c(=O)c(C(=O)Nc2cccc(C)c2)c(O)c2ccccc21	4.61µM*	4.7%	5.8µM*	.	8.1%	24.8
O=C1NCN(c2ccccc2)C12CCN(C(c1cccs1)c1nnnn1Cc1ccccc1)CC2 (stereo not drawn)	?	4.5%	?	.	?	-21.3
c1cnc(N2CCC3(CCNCC3)CC2)nc1	23.1µM*	.	?	.	.	.
COc1ccc(CNC(=O)c2cnn3c(C)c(Cc4ccc(F)cc4)c(C)nc23)cc1	14.6µM*	-8.9%	16.4µM*	0.0%	-0.2%	.
CN1C(=O)C(=Cc2ccc(SC3CCCCC3)o2)C(=O)N(C)C1=O	-0.9%	-34.8%	-3.5%	0.0%	0.0%	10.3
O=[N+]([O-])c1ccc(F)c([N+](=O)[O-])c1	?	.	5.6%	0.3%	.	.
O=P(O)(O)CN1CCNCCN(CP(=O)(O)O)CCNCC1	6.51µM*	0.4%	6.51µM*	.	9.1%	-14.7
O=c1[nH]c2ccccc2c(=O)n1-c1ccc(Cl)c(Cl)c1	-14.5%	0.0%	?	2.9%[2.28 µM]	1.7%	.
Cc1ccc2c(c1)C1CN(C)CCC1N2C(=O)Nc1cccc(Cl)c1 (stereo not drawn)	23.1µM*	-43.0%	?	2.4%	6.8%	-52.6*
Cc1cccn2c(=O)c3cc(C(=O)N4CCC5(CC4)OCCO5)n(C)c3nc12	1.3µM*	-21.9%	1.16µM*	1.1%	?	7.5
CC(=O)OC1N=C(c2ccccc2Cl)c2cc(Br)ccc2NC1=O (stereo not drawn)	?	-21.7%	?	9.0%	10.7%	-71.4*
COc1cc(CCN)cc(OC)c1OC	-13.0%[92.5 µM]	.	4.7%[92.5 µM]	.	.	.
SMILES	DT40 TDP1 no CPT	HepG2 viability	TDP1 cell CPT	TDP1 inh	TGFb SMAD3 inh	IL1B secr inh
CCCCCCCCN1C(=O)[C@H](CC(=O)NCCCC)C[C@@]2(C(=O)OCC)CCCC=C12	11.6µM*	.	9.2µM*	.	.	0.0
COc1ccc(-n2c(-c3ccc(C)cc3)nc3ccccc3c2=O)cc1	14.6µM*	-2.3%	14.6µM*	2.4%	15.8%	-19.4
O=C(Nc1ccc(Cl)cc1C(=O)c1ccccc1)c1ccccc1Br	2.91µM*	-53.0%	?	2.2%[12.3 µM]	?	.
NCCCP(=O)(O)O	.	.	.	-11.8%[56.1 µM]	.	.
CC(C)CN1CC2(CCN(C(=O)Oc3ccccc3)CC2)C1	3.2%	.	7.9%	.	.	.
Cc1cccc(OCC(=O)Nc2cc(-c3ccccc3F)nn2-c2ccccc2)c1	?	-4.0%	?	2.7%	1.3%	.
COC(=O)C1=C(c2ccc(F)cc2OCc2ccccc2)C[C@@H]2CC[C@H]1N2C(=O)NCCOc1ccc(OC)cc1	16.4µM*	1.6%	?	2.2%	?	?
CNC(=S)S	.	.	.	12.8%	.	.
CN(CC(=O)Nc1cccc(F)c1)CC(=O)Nc1cccc(S(=O)(=O)N(C)c2ccccc2)c1	23.1µM*	-11.3%	23.1µM*	.	?	-78.8*
CCCCc1nc2ccccc2c(=O)n1-c1cccc(OC)c1	18.4µM*	-17.2%	16.4µM*	2.2%[12.3 µM]	-22.8%	.
